Results reported in PubChem BioAssay (NCATS).
Several values for one entry are separate records, joined by “and”; a condition that tells them apart may be missing. Equal values may be shown once. Results filed as inconclusive are left out. More than one record can exist for a structure, and the calls need not agree. Activity calls are given as the source filed them. Unless noted, the call rests on the fitted dose curve; in most records, active means well fitted curve in the direction sought with a large enough effect; inconclusive means small, poorly fitted or top-dose-only effect, or another doubt; inactive means no such curve, though single readings can be large; an effect the other way counts as inactive or inconclusive.

What was measured:
[1] = target: ATP-dependent 6-phosphofructokinase (Trypanosoma brucei brucei) (UniProt O15648); assay: qHTS Assay to Find Inhibitors of T. brucei phosphofructokinase: hit validation (AID 492961);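 further: luminescence reports ADP formed as PFK phosphorylates fructose-6-phosphate with ATP; series mostly up to about 51 µM; on the % scale 0 is the no-effect control and ±100 the full control effect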
Procedure, shortened: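 Reaction: 0.1 M triethanolamine pH 8.0, 5 mM MgCl2, F6P 0.5 mM, ATP 0.1 mM, PFK 1.25 nM, 45 min RT. Read-out: ADP-Glo luminescence. Analysis: concentration-response fits, classed by r2 and efficacy.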

[2] = target: Ubiquitin carboxyl-terminal hydrolase 1 (Homo sapiens) (UniProt O94782); assay: Inhibitors of USP1/UAF1: Pilot qHTS (AID 504865); further: nearly all actives have a fitted effect of over 35% in size; further: potency means the concentration at half of the fitted maximal effect
Procedure, shortened: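 Enzyme-free wells gave the negative control, while test wells held 1nM USP1/UAF1 preincubated with compound for 15 min at room temperature. Ub-Rho at 150nM final started the reaction, and fluorescence at 480/540 nm was recorded kinetically.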

[3] = target: D(1A) dopamine receptor (Homo sapiens) (UniProt P21728); assay: HTS Assay for Allosteric Agonists of the Human D1 Dopamine Receptor: Primary Screen for Potentiators (AID 488982); further: 0% is about no effect
Procedure, shortened: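 Tetracycline-induced HEK293 T-REx cells force-coupled to calcium signalling were incubated overnight at 30 C and dye-loaded at room temperature. Calcium flux over 180 s after compound addition flagged agonists; a further 180 s read after EC20 dopamine flagged potentiators.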

[4] = target: D(1A) dopamine receptor (Homo sapiens) (UniProt P21728); assay: HTS Assay for Allosteric Agonists of the Human D1 Dopamine Receptor: Primary Screen for Antagonists (AID 488983);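 further: calcium flux response to an EC80 dopamine challenge measured with no-wash dye; on the % scale 0 is the no-effect control and ±100 the full control effect; nearly all actives have a fitted effect of over 65% in size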
Procedure, shortened: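 Kinetic fluorescence at 1 cycle/sec tracked intracellular calcium in force-coupled, tetracycline-inducible HEK293 T-REx D1 cells. Loss of response to an EC80 dopamine dose, given 180 s after compound, marked antagonists.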

[5] = Validation screen for small molecules that induce genotoxicity in human embryonic kidney (HEK293T) cells expressing luciferase-tagged ELG1 (AID 493106); further: 0% is about no effect
Procedure, shortened: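 Cells were dispensed at 2,000 per well, then 23 nL compound or DMSO was pinned in. After 16 hr at 37 °C and 5% CO2, ONE-Glo reagent was added. Luciferase activity was measured following 30 min at room temperature.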

[6] = target: ATPase family AAA domain-containing protein 5 (Homo sapiens) (UniProt Q96QE3); assay: Validation screen for small molecules that inhibit ELG1-dependent DNA repair in human embryonic kidney (HEK293T) cells expressing luciferase-tagged ELG1 (AID 493107);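 further: cells co-treated with the DNA-damaging agent 5-fluorouridine alongside compound; series mostly up to about 46 µM; on the % scale 0 is the no-effect control and ±100 the full control effect; inhibitors lower the ELG1-luciferase luminescence signal; nearly all actives have a fitted effect of over 70% in size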
Procedure, shortened: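 Cells are dispensed in 1536-well format, then 5-fluorouridine and compound are pinned in. After a 16 hr incubation at 37 °C and 5% CO2, ONE-Glo is added and luciferase measured on a CCD imager.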

[7] = target: Thyrotropin-releasing hormone receptor (Homo sapiens) (UniProt P34981); assay: qHTS for Small Molecule Agonists and Allosteric Enhancers of Human TRH Receptor: Validation Screen for Agonists (AID 493127;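 active means calcium activation more than 3 SD above the typical response in the agonist read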;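 further: intracellular calcium rise by fluo-8 fluorescence before TRH EC20 addition; 0% is about no effect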); conditions: TRH receptor agonist cell assay; at 2 µM; stronger effect = higher value
Procedure, shortened: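 Compounds are added by online pintool to dye-loaded TRHR cells while fluorescence is recorded every second. A rise in calcium signal during the agonist read marks activation; a later 10 nM TRH addition (EC20) serves the separate enhancer mode.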

[8] = Nrf2 qHTS screen for inhibitors: Validation (AID 493153; active means well fitted inhibition curve with a large enough effect in the main read-out, with a control signal flat, not every such curve was filed as active;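 on activity change, negative = inhibition: A549 cells with ARE-driven firefly luciferase reporter reporting Nrf2 activity; series mostly up to about 46 µM; % of control where 0% means no effect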); conditions: viability change: measured here: cytotoxicity max response
Procedure, shortened: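 A549 ARE_Fluc, 5% FBS OPTI-MEM; cpd titration, 18-24 h, 37°C/5% CO2. Read 1: CellTiter-Fluor (Ex 405/Em 525), cytotox. Read 2: luciferase lum, Nrf2 activity.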

[9] = qHTS for Inhibitors of Cell Surface uPA Generation: Validation Assay (AID 493164);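 further: RAW 264.7 macrophage cells exposed to compound for 18 h; 0% is about no effect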
Procedure, shortened: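 ATP-Lite luminescence read-out: ATP remains high when uPA activity-dependent LF translocation into the cytoplasm is blocked. RAW 264.7 cells, 18 h compound exposure at 37 C; 7-point titration, 2.45 nM to 38.3 uM final.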

[10] = target: Galactokinase (Homo sapiens) (UniProt P51570); assay: qHTS Validation Assay for Inhibitors of Human Galactokinase (GALK) (AID 493189); further: 0% is about no effect
Procedure, shortened: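 Enzyme activity is inferred from ATP consumption: human GALK phosphorylates galactose (100 uM) using 35 uM ATP for 1 h at room temperature, and luciferase-based Kinase-Glo Plus reports unconsumed ATP.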

[11] = Validation screen for small molecules that induce DNA re-replication in SW480 colon adenocarcinoma cells (AID 504364); further: 0% is about no effect
Procedure, shortened: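 Image-based qHTS: compounds were incubated with SW480 cells for 48 hr, nuclei stained with Hoechst, and per-nucleus fluorescence intensity scanned to flag cells with excess DNA content.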

[12] = target: Peptidyl-prolyl cis-trans isomerase NIMA-interacting 1 (Homo sapiens) (UniProt Q13526); assay: qHTS Validation Assay to Find Inhibitors of Pin1 (AID 504536; active means well fitted inhibition curve with a large enough effect in the polarisation, with a control signal flat, not every such curve was filed as active; the % refers to the polarisation;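 further: 0% = full Pin1 enzyme wells and -100% = no-enzyme wells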)
Procedure, shortened: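 Fluorescence polarization competition: compounds (titration) displace HiFluor-488-labeled Pin1-1b peptide from Pin1 (0.3 uM final) in pH 7.5 HEPES buffer with DTT, 10 min at room temperature; %Activity normalized to no-enzyme wells, curves fitted.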

[13] = target: Phosphoglycerate kinase, glycosomal (Trypanosoma brucei brucei) (UniProt P07378); assay: qHTS Validation Assay to Find Inhibitors of Phosphoglycerate Kinase (AID 504547);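 further: control wells lack PGK and mark full inhibition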
Procedure, shortened: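 In TEA buffer (100mM, pH 7.6) containing 5mM MgCl2 and 0.01% Tween-20, the GAPDH-coupled PGK reaction proceeded for 60 minutes at room temperature before a single luminescence reading using Kinase-Glo Plus.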

[14] = target: phosphoglycerate mutase (Leishmania major) (UniProt Q4Q090); assay: qHTS Validation Assay to Find Inhibitors of Phosphoglycerate Mutase (AID 504548); further: series mostly up to about 58 µM; on the % scale 0 is the no-effect control and ±100 the full control effect
Procedure, shortened: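 Lm PGAM at 1.25 nM final with substrate in 100 mM TEA pH 7.6, 5 mM MgCl2, 0.01% Tween-20; 45 min at room temperature. Kinase-GloPlus added, 10 min, end-point luminescence read.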

[15] = Inducers of the Endoplasmic Reticulum Stress Response (ERSR) in human glioma: Validation (AID 504836); further: 0% is about no effect
Procedure, shortened: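 Stably transfected U87-MG human glioma cells carrying a GRP78-based luminescent sensor were seeded at 1000 cells/well, pin-dosed with compounds and incubated 16 h. Luciferase reagent was then added, and end-point luminescence was read after 10 min at room temperature.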

[16] = qHTS for Inhibitors of ATXN expression: Validation of Cytotoxic Assay (AID 588349); further: on the % scale 0 is the no-effect control and ±100 the full control effect
Procedure, shortened: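 Titrated compounds are added to cultured HEK293 cells, which are then held at 37 degrees C for 72 hr; loss of intracellular ATP, measured with CellTiter Glo, indicates toxicity.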

[17] = qHTS for Inhibitors of ATXN expression: Validation (AID 588378); further: series mostly up to about 57 µM; on the % scale 0 is the no-effect control and ±100 the full control effect; nearly all actives have a fitted effect of over 75% in size
Procedure, shortened: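 After a 2 h attachment and 24 h compound incubation, HEK293-ATXN2-FFLuc wells are read for fluorescence at 405 nm excitation/525 nm emission as a viability measure, then for Bright-Glo luminescence reflecting ATXN2 expression.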

[18] = target: DNA dC->dU-editing enzyme APOBEC-3G (Homo sapiens) (UniProt Q9HC16); assay: qHTS for inhibitors of Vif-A3G interactions: Validation (AID 588379); further: 0% is about no effect
Procedure, shortened: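 Yellow fluorescence (Ex 488, Em 500-530) of Vif-coexpressing HeLa A3G-eYFP cells, scanned by Acumen cytometer, reports blocked A3G degradation. Cells plated at 700/well overnight at 37 deg C before compound addition, then a further overnight compound incubation at 37 deg C.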

[19] = target: Estrogen receptor (Homo sapiens) (UniProt P03372); assay: qHTS assay for small molecule antagonists of estrogen receptor alpha signaling (AID 588513; active means well fitted curve in the direction sought with a large enough effect in the signal ratio, with a control signal flat, not every such curve was filed as active; the % refers to the signal ratio; further: on the % scale 0 is the no-effect control and ±100 the full control effect)
Procedure, shortened: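 Antagonist-mode qHTS in ER-alpha-UAS-bla HEK 293 cells: compound titration, 0.5nM estradiol for 18 h, CCF4 fluorescence, Hill-derived IC50.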

[20] = target: Tyrosyl-DNA phosphodiesterase 1 (Homo sapiens) (UniProt Q9NUW8); assay: Confirmation Assay for Inhibitors of Tyrosyl-DNA Phosphodiesterase (TDP1) (AID 489007); conditions: recombinant human TDP1 enzymatic activity, dose-response; further: potency means the concentration at half of the fitted maximal effect; nearly all actives have a fitted effect of over 40% in size
Procedure, shortened: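 Compounds are preincubated 15 min at room temperature with 1 nM recombinant human Tdp1. The reaction starts on adding 15 nM FITC-phosphotyrosine DNA substrate, runs 5 min, and is detected by AlphaScreen beads after 10 min.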

Chain of Ubiquitin carboxyl-terminal hydrolase 1 (Homo sapiens) (O94782 whole entry, looked up): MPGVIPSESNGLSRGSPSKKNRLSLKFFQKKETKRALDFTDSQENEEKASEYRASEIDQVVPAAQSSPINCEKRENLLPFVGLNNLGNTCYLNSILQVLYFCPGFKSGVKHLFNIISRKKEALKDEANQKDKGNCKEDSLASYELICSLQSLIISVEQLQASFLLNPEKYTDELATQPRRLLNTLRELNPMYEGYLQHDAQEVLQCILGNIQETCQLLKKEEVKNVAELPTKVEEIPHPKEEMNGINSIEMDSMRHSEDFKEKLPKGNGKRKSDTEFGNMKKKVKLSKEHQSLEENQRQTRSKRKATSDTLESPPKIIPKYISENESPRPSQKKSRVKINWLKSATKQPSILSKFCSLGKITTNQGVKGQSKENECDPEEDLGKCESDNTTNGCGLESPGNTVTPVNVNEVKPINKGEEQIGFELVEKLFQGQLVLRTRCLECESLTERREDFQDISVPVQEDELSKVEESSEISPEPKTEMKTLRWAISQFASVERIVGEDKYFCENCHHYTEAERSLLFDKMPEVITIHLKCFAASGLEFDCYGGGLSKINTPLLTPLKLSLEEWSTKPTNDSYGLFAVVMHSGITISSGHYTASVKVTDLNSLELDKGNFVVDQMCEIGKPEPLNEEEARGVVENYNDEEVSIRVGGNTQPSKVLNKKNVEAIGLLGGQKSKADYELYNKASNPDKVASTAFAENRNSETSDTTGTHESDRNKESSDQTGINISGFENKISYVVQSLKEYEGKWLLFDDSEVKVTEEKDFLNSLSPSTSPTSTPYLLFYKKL
Chain of Thyrotropin-releasing hormone receptor (Homo sapiens) (P34981 whole entry, looked up): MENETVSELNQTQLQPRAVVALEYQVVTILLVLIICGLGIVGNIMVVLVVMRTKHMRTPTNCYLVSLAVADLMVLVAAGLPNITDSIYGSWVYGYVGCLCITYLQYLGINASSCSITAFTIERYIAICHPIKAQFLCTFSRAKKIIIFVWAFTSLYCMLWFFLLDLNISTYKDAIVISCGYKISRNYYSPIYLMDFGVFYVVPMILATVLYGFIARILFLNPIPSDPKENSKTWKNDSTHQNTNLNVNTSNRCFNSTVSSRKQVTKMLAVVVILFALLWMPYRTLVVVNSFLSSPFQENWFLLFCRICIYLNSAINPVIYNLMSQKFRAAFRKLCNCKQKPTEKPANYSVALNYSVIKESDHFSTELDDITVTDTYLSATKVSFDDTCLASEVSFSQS
Chain of D(1A) dopamine receptor (Homo sapiens) (P21728 whole entry, looked up): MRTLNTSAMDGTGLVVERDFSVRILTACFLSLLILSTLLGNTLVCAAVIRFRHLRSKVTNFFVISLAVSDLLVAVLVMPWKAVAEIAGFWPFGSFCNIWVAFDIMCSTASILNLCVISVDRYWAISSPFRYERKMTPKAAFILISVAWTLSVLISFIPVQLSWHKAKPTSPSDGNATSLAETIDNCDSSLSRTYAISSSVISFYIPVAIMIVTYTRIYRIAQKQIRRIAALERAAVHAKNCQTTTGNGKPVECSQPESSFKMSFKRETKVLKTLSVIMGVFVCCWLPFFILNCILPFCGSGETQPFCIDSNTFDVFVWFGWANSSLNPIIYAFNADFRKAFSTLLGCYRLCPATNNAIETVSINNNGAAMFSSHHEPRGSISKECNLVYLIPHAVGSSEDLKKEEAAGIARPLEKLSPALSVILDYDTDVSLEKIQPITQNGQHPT
Chain of Galactokinase (Homo sapiens) (P51570 whole entry, looked up): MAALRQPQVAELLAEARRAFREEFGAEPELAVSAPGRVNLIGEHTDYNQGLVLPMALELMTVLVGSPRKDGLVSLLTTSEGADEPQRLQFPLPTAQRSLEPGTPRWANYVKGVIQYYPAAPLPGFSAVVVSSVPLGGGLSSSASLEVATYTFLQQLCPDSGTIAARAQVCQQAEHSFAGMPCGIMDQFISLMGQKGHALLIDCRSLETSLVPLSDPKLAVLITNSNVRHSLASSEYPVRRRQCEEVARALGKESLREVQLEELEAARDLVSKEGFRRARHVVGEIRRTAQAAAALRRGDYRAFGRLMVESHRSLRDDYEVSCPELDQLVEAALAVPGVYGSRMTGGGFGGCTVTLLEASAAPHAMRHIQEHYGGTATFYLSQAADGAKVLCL
Chain of phosphoglycerate mutase (Leishmania major) (Q4Q090 1-553): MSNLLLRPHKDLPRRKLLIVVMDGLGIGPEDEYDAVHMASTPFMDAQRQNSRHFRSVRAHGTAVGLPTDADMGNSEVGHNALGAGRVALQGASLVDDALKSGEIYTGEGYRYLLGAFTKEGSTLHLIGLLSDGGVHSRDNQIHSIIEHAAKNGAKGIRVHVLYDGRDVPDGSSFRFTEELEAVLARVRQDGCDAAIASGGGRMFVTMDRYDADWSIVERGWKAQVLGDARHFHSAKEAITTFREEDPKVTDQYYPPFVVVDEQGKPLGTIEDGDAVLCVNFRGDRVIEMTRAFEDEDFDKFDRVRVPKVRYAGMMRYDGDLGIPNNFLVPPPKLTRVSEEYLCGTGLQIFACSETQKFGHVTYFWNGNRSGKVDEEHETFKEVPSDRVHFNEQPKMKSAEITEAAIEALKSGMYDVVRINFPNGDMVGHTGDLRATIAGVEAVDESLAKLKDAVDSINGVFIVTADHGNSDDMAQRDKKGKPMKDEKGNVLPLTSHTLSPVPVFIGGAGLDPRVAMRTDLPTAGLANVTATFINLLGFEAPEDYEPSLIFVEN
Chain of ATPase family AAA domain-containing protein 5 (Homo sapiens) (Q96QE3 whole entry, looked up, the tested form may be a part): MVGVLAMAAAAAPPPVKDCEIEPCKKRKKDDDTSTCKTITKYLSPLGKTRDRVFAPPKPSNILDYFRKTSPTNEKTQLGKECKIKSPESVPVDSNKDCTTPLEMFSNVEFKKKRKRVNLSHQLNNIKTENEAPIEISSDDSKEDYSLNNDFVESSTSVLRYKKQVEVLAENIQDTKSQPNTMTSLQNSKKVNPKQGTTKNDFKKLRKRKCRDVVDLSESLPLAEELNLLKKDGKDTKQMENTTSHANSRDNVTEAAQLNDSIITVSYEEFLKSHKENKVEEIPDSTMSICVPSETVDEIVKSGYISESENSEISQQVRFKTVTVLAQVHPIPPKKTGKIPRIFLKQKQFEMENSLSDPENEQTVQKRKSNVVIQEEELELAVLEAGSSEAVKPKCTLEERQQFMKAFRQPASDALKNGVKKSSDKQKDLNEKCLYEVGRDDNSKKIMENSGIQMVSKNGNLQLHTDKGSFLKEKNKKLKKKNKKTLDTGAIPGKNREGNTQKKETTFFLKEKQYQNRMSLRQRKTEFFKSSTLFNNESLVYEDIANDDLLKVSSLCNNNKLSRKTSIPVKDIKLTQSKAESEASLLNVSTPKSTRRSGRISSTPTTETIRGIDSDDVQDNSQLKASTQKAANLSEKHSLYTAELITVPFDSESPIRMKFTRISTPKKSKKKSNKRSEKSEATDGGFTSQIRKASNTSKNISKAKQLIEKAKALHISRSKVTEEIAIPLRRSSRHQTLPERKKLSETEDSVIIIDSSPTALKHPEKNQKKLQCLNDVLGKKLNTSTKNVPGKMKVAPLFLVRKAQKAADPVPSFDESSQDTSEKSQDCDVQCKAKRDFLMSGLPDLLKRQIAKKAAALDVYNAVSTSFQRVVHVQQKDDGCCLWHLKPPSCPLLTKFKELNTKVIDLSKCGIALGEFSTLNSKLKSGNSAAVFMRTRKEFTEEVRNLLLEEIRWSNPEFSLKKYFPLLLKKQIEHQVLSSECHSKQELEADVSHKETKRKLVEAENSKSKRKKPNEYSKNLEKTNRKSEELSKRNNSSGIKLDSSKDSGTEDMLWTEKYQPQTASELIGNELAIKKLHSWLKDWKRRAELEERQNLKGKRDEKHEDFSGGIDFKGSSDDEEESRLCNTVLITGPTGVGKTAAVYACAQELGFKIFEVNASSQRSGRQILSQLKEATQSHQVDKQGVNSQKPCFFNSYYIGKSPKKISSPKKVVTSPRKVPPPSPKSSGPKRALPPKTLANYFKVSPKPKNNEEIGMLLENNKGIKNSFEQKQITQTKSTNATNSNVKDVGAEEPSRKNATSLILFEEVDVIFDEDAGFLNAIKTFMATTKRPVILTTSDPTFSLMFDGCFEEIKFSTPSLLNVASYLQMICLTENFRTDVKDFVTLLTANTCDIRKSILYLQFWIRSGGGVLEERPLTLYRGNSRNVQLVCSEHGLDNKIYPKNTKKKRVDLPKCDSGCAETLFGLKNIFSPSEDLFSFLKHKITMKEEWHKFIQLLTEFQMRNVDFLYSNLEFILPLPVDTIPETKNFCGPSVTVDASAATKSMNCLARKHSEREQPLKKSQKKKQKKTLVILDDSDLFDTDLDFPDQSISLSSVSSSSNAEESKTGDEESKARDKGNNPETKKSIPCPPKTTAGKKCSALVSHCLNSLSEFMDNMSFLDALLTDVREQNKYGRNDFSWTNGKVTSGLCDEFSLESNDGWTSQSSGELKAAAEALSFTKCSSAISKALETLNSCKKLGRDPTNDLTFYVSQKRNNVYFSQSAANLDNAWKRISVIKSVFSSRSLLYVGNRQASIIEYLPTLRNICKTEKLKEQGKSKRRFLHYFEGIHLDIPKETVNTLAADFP
Chain of Peptidyl-prolyl cis-trans isomerase NIMA-interacting 1 (Homo sapiens) (Q13526 whole entry, looked up): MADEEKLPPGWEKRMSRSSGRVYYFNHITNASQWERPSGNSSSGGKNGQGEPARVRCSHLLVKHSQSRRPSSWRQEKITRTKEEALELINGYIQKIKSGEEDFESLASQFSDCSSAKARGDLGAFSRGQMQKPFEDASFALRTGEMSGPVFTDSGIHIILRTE
Chain of Phosphoglycerate kinase, glycosomal (Trypanosoma brucei brucei) (P07378 whole entry, looked up): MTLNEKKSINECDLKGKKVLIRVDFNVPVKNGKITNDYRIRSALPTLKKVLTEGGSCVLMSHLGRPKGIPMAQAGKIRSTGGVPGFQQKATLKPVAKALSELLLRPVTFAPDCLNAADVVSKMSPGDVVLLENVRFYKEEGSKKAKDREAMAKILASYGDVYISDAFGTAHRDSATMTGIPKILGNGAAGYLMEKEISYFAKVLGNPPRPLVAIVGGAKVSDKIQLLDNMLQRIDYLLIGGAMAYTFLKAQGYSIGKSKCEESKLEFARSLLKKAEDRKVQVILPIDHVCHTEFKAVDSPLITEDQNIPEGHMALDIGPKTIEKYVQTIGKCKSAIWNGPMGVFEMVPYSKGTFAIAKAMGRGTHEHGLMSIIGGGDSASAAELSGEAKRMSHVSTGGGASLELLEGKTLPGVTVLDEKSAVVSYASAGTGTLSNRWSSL

CCCCCCC(=O)CCCCCC/C=C/C[C@@H](O)[C@H](O)[C@@](N)(CO)C(=O)O
inactive: outcome [1] | Potency [2]

COc1c2c(cc3c1OCO3)CCN(C)C2
inactive: outcome [1] | Potency [2]

c1ccc2c(c1)sc1ccccc12
inactive: outcome [1]

O=c1oc2ccccc2c(O)c1Cc1c(O)c2ccccc2oc1=O
inactive: outcome [1]

CC(C)(C)NCC(O)c1ccccc1Cl (stereo not given)
0.543%: viability change [8]
inactive: outcome [3] | outcome [4] | outcome [1] | outcome [5] | outcome [6] | activation [7] 0.312% | outcome [8] | outcome [9] | outcome [10] | outcome [11] | outcome [12] | outcome [13] | outcome [14] | outcome [15] | Potency [2] | outcome [16] | outcome [17]

CCOP(=S)(OCC)Oc1ccc2c(C)c(Cl)c(=O)oc2c1
inactive: outcome [1] | Potency [2]

O=C(N/N=C/c1ccc([N+](=O)[O-])o1)c1cc([N+](=O)[O-])cc([N+](=O)[O-])c1O
inactive: outcome [1] | Potency [2]

COc1ccc2c(c1OC)C(=O)O[C@H]2[C@@H]1c2cc3c(cc2CCN1C)OCO3
5.02%: viability change [8]
inactive: outcome [3] | outcome [4] | outcome [5] | outcome [6] | outcome [8] | outcome [9] | outcome [11] | outcome [12] | outcome [13] | outcome [14] | outcome [15] | Potency [2] | outcome [16] | outcome [17]

C[C@](O)(CS(=O)(=O)c1ccc(F)cc1)C(=O)Nc1ccc(C#N)c(C(F)(F)F)c1
inactive: outcome [1]

CN1C(=O)CCS(=O)(=O)C1c1ccc(Cl)cc1 (stereo not given)
-1.88%: viability change [8]
inactive: outcome [3] | outcome [4] | outcome [5] | outcome [6] | outcome [8] | outcome [9] | outcome [10] | outcome [11] | outcome [12] | outcome [13] | outcome [14] | outcome [15] | Potency [2] | outcome [16] | outcome [17]

CCC1(c2ccc(N)cc2)CCC(=O)NC1=O (stereo not given)
inactive: outcome [3] | outcome [4] | outcome [5] | outcome [6] | activation [7] 1.56% | outcome [8] | outcome [9] | outcome [10] | outcome [11] | outcome [13] | outcome [14] | outcome [15] | Potency [2] | outcome [16] | outcome [17]
1.18%: viability change [8]

NC(=O)CC[C@@H]1NC(=O)[C@H](Cc2ccccc2)NC(=O)[C@H](Cc2ccc(O)cc2)NC(=O)[C@@H](N)CSSC[C@@H](C(=O)N2CCC[C@H]2C(=O)N[C@@H](CCCN=C(N)N)C(=O)NCC(N)=O)NC(=O)[C@H](CC(N)=O)NC1=O
inactive: outcome [1]

CCCC(C)(COC(N)=O)COC(N)=O
inactive: outcome [1] | Potency [2]

CC(C)N(CCC(C(N)=O)(c1ccccc1)c1ccccn1)C(C)C (stereo not given)
0% and 10.1%: viability change [8]
inactive: outcome [3] | outcome [4] | outcome [5] | outcome [6] | outcome [8] | outcome [9] | outcome [10] | outcome [11] | outcome [12] | outcome [13] | outcome [14] | outcome [15] | Potency [2] | outcome [16] | outcome [17]

Cc1ncsc1CCCl
6.84%: viability change [8]
inactive: outcome [4] | outcome [1] | outcome [5] | outcome [6] | outcome [8] | outcome [9] | outcome [12] | outcome [13] | outcome [14] | outcome [15] | Potency [2] | outcome [16] | outcome [17] | outcome [18]

NCCc1ccc(O)cc1
-8.88%: viability change [8]
inactive: outcome [3] | outcome [4] | outcome [5] | outcome [6] | activation [7] 1.31% | outcome [8] | outcome [9] | outcome [10] | outcome [11] | outcome [12] | outcome [13] | outcome [14] | outcome [15] | Potency [2] | outcome [16] | outcome [17] | outcome [19]

Nc1nc(N)nc(NC2CC2)n1
inactive: outcome [1] | Potency [2]

O=c1[nH]oc2c1CCNC2
inactive: outcome [3] | outcome [4] | outcome [5] | outcome [6] | outcome [8] | outcome [9] | outcome [11] | outcome [12] | outcome [13] | outcome [14] | outcome [15] | Potency [2] | outcome [16] | outcome [17] | outcome [18]
-2.38%: viability change [8]

NNc1ccccc1
inactive: outcome [1] | Potency [2]

CCCCC/C=C\C/C=C\C/C=C\C/C=C\CCCC(=O)NCC(=O)O
inactive: outcome [3] | outcome [4] | outcome [5] | outcome [6] | outcome [8] | outcome [9] | outcome [10] | outcome [11] | outcome [14] | outcome [15] | activity change, negative = inhibition [2] -11.7% [at 11.4 µM] | outcome [16] | outcome [17]
2.11%: viability change [8]
active: Potency [20] 28.2 µM | Potency [2] 18.9 µM

CC(NC(C)(C)C)C(=O)c1cccc(Cl)c1 (stereo not given)
inactive: outcome [4] | outcome [5] | outcome [6] | activation [7] -0.188% | outcome [8] | outcome [9] | outcome [10] | outcome [11] | outcome [12] | outcome [13] | outcome [14] | outcome [15] | Potency [2] | outcome [16] | outcome [17]
5.02%: viability change [8]
